# Compounds with a hit are over-represented: about 18% of the library has one in this group of screens.
# DT40 TDP1 no CPT = qHTS for Inhibitors of human tyrosyl-DNA phosphodiesterase 1 (TDP1): qHTS in cells in absence of CPT | DT40 Tdp1-/- hTDP1 cells, no CPT, ATP luminescence, 48 h | Potency, µM (top dose mostly 46.2 µM), for the others: at the highest dose activity change, negative = growth inhibition, most hits filed as inhibitors | 420,000 tested, 15% active; also: potency is read from the fitted curve at half-maximal effect; nearly all actives have a fitted effect of over 55% in size
#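 DT40 Tdp1-/-;hTDP1 cells, no CPT (DMSO vehicle only), 400 cells/well; compounds pin-transferred; ≥48 hr, 37 °C; CellTiter-Glo 30 min RT dark, luminescence read.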
# IL-1B inflam inh = inhibitors of inflammasome signaling (IL-1 beta secretion); activity change, % at 57.5 µM; THP-1 LPS/ATP IL-1B secretion, AlphaLISA, 16 h; hits give low values; 360,000 tested, 4.7% active; AID 743279; in the data active = activity change below about -50%; inconclusive = mostly about -30% to -49%
#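 Secreted IL-1B measured by AlphaLISA bead assay after 16 h compound exposure of THP-1 cells; compounds (final up to 57.5 uM) added 1 h before LPS (250 ng/mL) and ATP (1.25 mM) stimulation; lower signal means less secretion.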
# CtBP-E1A blk = blocks the CtBP interaction with E1A. AID 651724. activity change, % (no concentration beside the values). AlphaScreen GST-E1A/His-CtBP binding, 1536-well; hits give low values. 340,000 tested, 0.49% active; in the data active = activity change below about -65%; inconclusive = mostly about -30% to -63%
#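 AlphaScreen with 125 nM GST-E1A and 125 nM His-CtBP (5X stocks) in Tris pH 8.0, 300 mM NaCl, BSA, Tween 20, TCEP. Compounds preincubated 2 h at 37 deg C, then glutathione donor/nickel acceptor beads added for 1 h at 37 deg C in dark.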
# Six1-Eya2 inh = inhibitors of human Six1/Eya2 interaction; Q15475+O00167; AlphaScreen GST-Six1/His-Eya2 binding, biochemical; hits give low values; activity change, % (test concentration not listed); 360,000 tested, 0.56% active; AID 651725; in the data active = activity change below about -65%; inconclusive = mostly about -30% to -63%
# Target sequence (O00167 whole entry, looked up): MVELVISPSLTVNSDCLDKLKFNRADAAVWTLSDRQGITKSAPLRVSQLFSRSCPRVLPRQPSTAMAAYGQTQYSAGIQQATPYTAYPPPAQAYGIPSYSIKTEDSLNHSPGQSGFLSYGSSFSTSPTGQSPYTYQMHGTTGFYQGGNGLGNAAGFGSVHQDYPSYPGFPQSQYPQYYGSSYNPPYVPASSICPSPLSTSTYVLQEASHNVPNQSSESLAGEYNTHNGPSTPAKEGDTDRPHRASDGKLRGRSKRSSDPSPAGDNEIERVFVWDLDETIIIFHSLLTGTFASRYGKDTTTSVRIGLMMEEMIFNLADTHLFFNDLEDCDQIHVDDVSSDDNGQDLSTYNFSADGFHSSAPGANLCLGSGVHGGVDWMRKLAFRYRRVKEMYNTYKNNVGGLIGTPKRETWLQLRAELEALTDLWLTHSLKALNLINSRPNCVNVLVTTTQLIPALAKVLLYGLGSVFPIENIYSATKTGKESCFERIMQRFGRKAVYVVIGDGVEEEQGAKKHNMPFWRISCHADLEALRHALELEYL
# Target sequence (Q15475 whole entry, looked up): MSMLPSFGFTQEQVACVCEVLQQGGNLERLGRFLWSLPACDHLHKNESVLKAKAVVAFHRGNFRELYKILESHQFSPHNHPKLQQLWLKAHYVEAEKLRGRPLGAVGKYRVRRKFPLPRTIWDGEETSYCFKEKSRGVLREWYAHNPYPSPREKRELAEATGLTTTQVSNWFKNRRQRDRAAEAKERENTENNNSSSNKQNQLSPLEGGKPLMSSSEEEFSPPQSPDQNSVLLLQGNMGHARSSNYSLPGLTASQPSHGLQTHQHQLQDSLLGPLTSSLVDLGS
#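 Compounds are tested against tagged Six1 and Eya2 proteins bridged by glutathione donor and nickel acceptor beads; after a one-hour incubation at 37 °C without light, AlphaScreen emission is recorded.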
# TDP1 cell CPT = growth inhibition of DT40 Tdp1-/-;hTDP1 cells with camptothecin (screen for TDP1 inhibitors); chicken DT40 Tdp1-/-;hTDP1 cells + 20 nM CPT, ATP luminescence, 48 h; Potency, µM (titrated, usually from 46.2 µM), inactives show at the top dose activity change, negative = growth inhibition, actives largely listed as inhibitors; 420,000 tested, 12% active; AID 686979; also: potency is read from the fitted curve at half-maximal effect; nearly all actives have a fitted effect of over 55% in size
#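 Chicken DT40 Tdp1-/- cells complemented with human TDP1, 400 cells/well, exposed to compounds plus 20 nM camptothecin for at least 48 h at 37 C; viability read as ATP content by CellTiter-Glo luminescence.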
# TDP1 block = inhibitors of human tyrosyl-DNA phosphodiesterase TDP1; Q9NUW8; recombinant TDP1, AlphaScreen DNA substrate cleavage; Potency, µM (titrated, usually from 130 µM), for inactives: at the highest dose activity change, negative = inhibition, usual class: inhibitors; 350,000 tested, 0.28% active; AID 485290; also: potency is read from the fitted curve at half-maximal effect; nearly all actives have a fitted effect of over 40% in size
#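 Recombinant E. coli-expressed Tdp1 (1 nM) preincubated with compound 15 min at RT, then 5'-biotin/3'-phosphotyrosine-FITC DNA substrate (15 nM) added for 5 min. AlphaScreen beads (10 ug/ml) added, 10 min RT; tyrosine-FITC cleavage read as signal loss.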
# * marks the source's active call; other numbers are inactive results; i = inactive; u = inconclusive; x = no result shown; [ ] = dose if it differs, or a comment. Unless noted, calls follow the shape of the dose curve; as a rule, active = well fitted curve in the direction sought with a large enough effect; inconclusive = small, poorly fitted or top-dose-only effect, or another doubt; inactive = no such curve, though single readings can be large; an effect the other way counts as inactive or inconclusive. % is scaled to controls: 0 for no effect and ±100 for the full control effect.
SMILES,DT40 TDP1 no CPT,IL-1B inflam inh,CtBP-E1A blk,Six1-Eya2 inh,TDP1 cell CPT,TDP1 block
CC(=O)c1cn(Cc2ccccc2C#N)c2ccccc12,1µM*,0,1,2,2.1µM*,0%
Cc1ccsc1C(=O)C1CCCN(Cc2cnc(N3CCCC3)s2)C1 (centres undefined),18µM*,9,-3,-14,12µM*,4%
COc1ccc(CCNC(=O)CCCCn2c(=O)c3ccccc3n(Cc3ccccc3Cl)c2=O)cc1OC,u,x,x,x,u,2%
COC(=O)C(N)CCCN=C(N)N[N+](=O)[O-] (centres undefined),x,x,x,x,x,9%[56.1 µM]
Cc1ccc(C)c(NP(=O)(Oc2ccccc2)Oc2ccccc2)c1,16µM*,u,-4,1,u,x
Cc1ccc(S(=O)(=O)NC(=O)NC2CCCC2)cc1,-1%,x,x,x,5%,x
COC(=O)C1=C(c2cccc(OCc3ccccc3)c2)C[C@@H]2CC[C@H]1N2C(=O)NCCOc1ccc(OC)cc1,u,-11,-14,-23,23µM*,1%
CCn1ccnc1CN1CCCC(C(=O)c2ccc(SC)cc2)C1 (centres undefined),18µM*,-1,-17,-7,u,0%
CCn1c(O)c(C(=O)CC2NCCc3ccccc32)c(=O)n(CC)c1=S (centres undefined),u,-2,-3,0,-18%,-9%
COc1ccc(C(c2nnnn2-c2ccc3c(c2)OCCO3)N2CCC(n3c(=O)[nH]c4ccccc43)CC2)cc1 (centres undefined),16µM*,u,-14,-18,u,x
Cc1ccc(S(=O)(=O)N2CC3CC(C2)c2cccc(=O)n2C3)cc1 (centres undefined),-13%,2,2,3,-13%,3%
CC(=O)NNC(=O)CN1C(=O)CN=C(c2ccccc2)c2cc(Br)ccc21,-8%,0,14,0,6%,4%
CCCCCCC(=O)N/N=C/c1c(O)n(CCc2ccccc2)c(=O)[nH]c1=O,18µM*,9,u,u,u,10%
O=c1[nH]c2ccccc2n1C1CCN(C(c2ccnc3ccccc23)c2nnnn2-c2ccc3c(c2)OCCO3)CC1 (centres undefined),9.2µM*,u,-15,-23,5.2µM*,x
O=C(CSc1ncnc2c1nnn2-c1ccc(F)cc1)NCC1CCCO1 (centres undefined),21µM*,u,13,-3,15µM*,-1%
CNC(C)Cc1ccc2c(c1)OCO2 (centres undefined),-14%[92.5 µM],x,x,x,-26%[92.5 µM],x
CC12CCC(=O)C=C1C=CC1C2CCC2(C)C(O)CCC12 (centres undefined),-27%,31,2,9,6%,x
CCCCCc1cc(O)c2c(c1)OC(C)(C)c1ccc(C)cc1-2,9.4µM*,x,x,x,17µM*,x
NC(=O)COc1c(F)cc(SCCNS(=O)(=O)c2ccccc2)cc1F,x,x,x,x,x,8%
CCCCCCn1c(O)c(C=NCCCn2ccnc2)c(=O)[nH]c1=O,-22%,20,1,5,-15%,6%
Nc1ccc([N+](=O)[O-])cc1[N+](=O)[O-],x,x,x,x,x,17%
c1ccc(NC2=NCCS2)cc1,-1%,21,1,-1,3%,x
CCN(c1ccccc1)S(=O)(=O)c1ccc(C(=O)NC2CCCCC2)cc1,16µM*,24,0,-4,u,x
